# From PubChem
# DAX1 inh-1 = inhibits human nuclear receptor DAX1; P51843; HEK293 Gal4-DAX1 luciferase reporter, luminescence; inhibition, % at 6.75 µM; hit rate 0.99% among 340,000; AID 504766;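 active = inhibition above the mean over all tested compounds plus 3 SD, cut at about 4.2% in these data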;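 also: 0% = DAX1-transfected cells with DMSO and 100% = empty-vector control cells with DMSO; inhibition shows as a rise in luminescence from relieved DAX1 repression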
# Target sequence (P51843 207-470 limits assumed): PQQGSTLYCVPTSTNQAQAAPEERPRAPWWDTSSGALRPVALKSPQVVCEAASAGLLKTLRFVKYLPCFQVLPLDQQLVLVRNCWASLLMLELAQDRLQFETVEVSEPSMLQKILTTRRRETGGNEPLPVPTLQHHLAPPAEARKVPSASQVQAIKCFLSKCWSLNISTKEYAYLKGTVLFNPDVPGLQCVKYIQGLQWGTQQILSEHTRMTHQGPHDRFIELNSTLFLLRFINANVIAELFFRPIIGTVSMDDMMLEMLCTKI
# ssDAF-12 act = activates DAF-12 receptor from parasite S. stercoralis; HEK293 ssDAF-12/GRIP1 lit1-tk-luc reporter, luminescence; % of 3 µM dafachronic acid response; activation, % at 6.8 µM; hit rate 1% among 370,000; AID 652126;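 active = activation above the mean over all tested compounds plus 3 SD, cut at about 0.9% in these data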;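 also: 0% = DMSO-only wells and 100% = 3 µM delta7-dafachronic acid wells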
# hgDAF12 agonist = activates the H. glycines DAF-12 receptor ligand-binding domain. hit rate 1.8% among 370,000. HEK293 GAL4-hgDAF12 UAS-luciferase reporter, agonist luminescence; normalized to butyrate control. activation, % at 6.8 µM. AID 687014;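 active = activation above a cutoff set at the mean of all screened compounds plus 3 SD, cut at about 10% in these data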;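 also: 0% = DMSO wells and 100% = sodium butyrate wells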
# hcDAF-12 act = activates DAF-12 receptor from parasite H. contortus. HEK293 hcDAF-12 lit1-tk-luc reporter, luminescence; 0% DMSO, 100% Δ7-dafachronic acid. activation, % at 6.8 µM. hit rate 1.4% among 370,000. AID 652067;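 active = activation above the mean of all tested compounds plus 3 SD, cut at about 5.5% in these data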;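 also: 100% = response to 3 µM Δ7-dafachronic acid high control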
# DAX1 inh-2 = DAX1 (NR0B1) inhibition, primary screen; inhibition, % at 6.8 µM; HEK293T StAR-luciferase reporter, SF-1/DAX-1 repression relief; hit rate 1.1% among 370,000;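 active = inhibition above the mean over all tested compounds plus 3 SD, cut at about 3.6% in these data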;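 also: 0% = DAX-1 cells with DMSO and 100% = cells lacking DAX-1 with DMSO; higher inhibition means more luminescence from relief of DAX-1 repression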
# Starred values were filed as active, the others as inactive; . = no result given. Shown are actives, neighbours in structure and some others; about 4.1% of the full set was active somewhere.
SMILES,DAX1 inh-1,ssDAF-12 act,hgDAF12 agonist,hcDAF-12 act,DAX1 inh-2
O=[N+]([O-])c1ccc(N/N=C/c2cccnc2)cc1,2,-1,7,0,-1
C#CCN(C)S(=O)(=O)c1ccc(N2CCCC2)cc1Br,.,-2,1,-2,-1
O=C(CCCc1ccccc1)Nc1ccccc1[N+](=O)[O-],5.0*,0,4,1,1
C/C(=N\Nc1ccc(C(F)(F)F)cn1)c1ccncc1,0,-1,4,0,4.0*
CCSc1nnc(-c2ccco2)n1C,.,1,-2,1,1
Brc1ccc(-c2nc(-c3ccccc3)no2)o1,4,1.4*,12*,6.1*,3
Cc1csc(N/N=C/c2c(F)cccc2Cl)n1,1,0,2,6.5*,0
COc1ccccc1CNC(=O)NCCCN1CCN(c2ccc(F)cc2)CC1,.,-2,-2,-2,0
CCCOc1cccc(C2C(C(=O)c3ccc(C)o3)=C(O)C(=O)N2CCN2CCOCC2)c1 (configuration not stated),1,-1,1,5.8*,0
O=C1C=CC(=Nc2ccc3c(c2)Cc2cc(F)ccc2-3)O1,0,1,13*,4,3
CCCCOCC1CN(CCCC)S(=O)(=O)c2c(Oc3ccc(C(C)C)cc3)cccc2O1 (configuration not stated),.,0,0,3,-1
O=c1[nH]c2ccccc2nc1-c1ccc(Cl)cc1,0,0,6,5,1
Cc1ccc(-c2ccc3c(c2)O[C@H](CN(C)C(=O)Nc2ccc(C(F)(F)F)cc2)[C@H](C)CN([C@H](C)CO)S3(=O)=O)cc1,.,0,0,0,-2
COCCNC(=O)C(=O)NNC(=O)c1ccccc1OC,-1,1.5*,3,4,0
O=C1CCCN1CCCNc1ncnc2c1cnn2-c1ccc(Cl)cc1,0,0,1,-1,0
COCCn1c(SCC(=O)Nc2cc(C)on2)nc2c([nH]c3ccccc32)c1=O,0,-1,1,2,0
COc1ccc(S[C@]2(C(=O)N(C)C)CC(=O)N(c3ccccc3)[C@@H]2c2ccc(OC)cc2)cc1,.,0,12*,2,-1
O=C(CCCN1C(=O)/C(=C/c2ccccc2)SC1=S)NCCCn1ccnc1,0,-2,-5,-5,0
COc1ccc(C(=O)N[C@@H]2CC[C@@]34CCCN3C(=O)CCC[C@H]4[C@H]2C)cc1,.,-2,0,-1,.
Cc1ccc(-c2nc3ccccc3s2)cc1NC(=O)c1cc(-n2cnnc2)ccc1Cl,0,-1,10*,5,2
COC(=O)C(/C=N/O)NC(=O)c1ccccc1 (configuration not stated),0,-1,0,5.9*,1
Cc1ccccc1C(=O)NCCOc1ccccc1Cl,5.0*,1.1*,12*,3,2
COC(=O)c1sccc1NC(=O)CSc1ccccc1N,4.8*,-1,-1,0,0
CCOC(=O)c1c(N)sc(C(=O)Nc2ccc3c(c2)OCO3)c1C,-3,1,8,5.8*,3
Cc1ccc(CN2CCCCC(NC(=O)c3ccc(F)c(F)c3)C2=O)cc1 (configuration not stated),.,-1,-5,-3,-2
SMILES,DAX1 inh-1,ssDAF-12 act,hgDAF12 agonist,hcDAF-12 act,DAX1 inh-2
COc1ccc(-c2noc(C3CCCN(C(=O)Nc4ccccc4F)C3)n2)cc1 (configuration not stated),-2,-1,11*,0,1
CC(NC(=O)NC(=O)c1ccc(Cl)cc1)c1ccccc1 (configuration not stated),-1,-1,0,-2,-5
Nc1ccc(N=Nc2ccccc2)cc1[N+](=O)[O-],2,3.0*,12*,5.6*,2
Clc1ccc(N/N=C/c2cccnc2)cc1,-1,-1,4,6.0*,0
Cn1c(=O)cc(SCC(=O)N2CCN(C3CCCCC3)CC2)c2ccccc21,7.3*,-1,0,0,2
c1ccc(-c2ccccn2)nc1,-1,-1,4,-1,2
CC/C(=N/NC(=O)c1ccccc1)c1ccc(OCCN2CCOCC2)cc1,1,1.6*,10,2,2
O=[N+]([O-])c1ccc2nc(-c3ccncc3)[nH]c2c1,3,-1,4,2,0
